Among all 5,600 compounds or so, about 390 (7%) showed an effect of 50% or more. Shown is part of a subset that was picked to be rich in strong results.
target: T1, Protein deacetylase HDAC6 (Homo sapiens) (UniProt Q9UBN7); details: at 10 µM
T1 sequence (whole entry): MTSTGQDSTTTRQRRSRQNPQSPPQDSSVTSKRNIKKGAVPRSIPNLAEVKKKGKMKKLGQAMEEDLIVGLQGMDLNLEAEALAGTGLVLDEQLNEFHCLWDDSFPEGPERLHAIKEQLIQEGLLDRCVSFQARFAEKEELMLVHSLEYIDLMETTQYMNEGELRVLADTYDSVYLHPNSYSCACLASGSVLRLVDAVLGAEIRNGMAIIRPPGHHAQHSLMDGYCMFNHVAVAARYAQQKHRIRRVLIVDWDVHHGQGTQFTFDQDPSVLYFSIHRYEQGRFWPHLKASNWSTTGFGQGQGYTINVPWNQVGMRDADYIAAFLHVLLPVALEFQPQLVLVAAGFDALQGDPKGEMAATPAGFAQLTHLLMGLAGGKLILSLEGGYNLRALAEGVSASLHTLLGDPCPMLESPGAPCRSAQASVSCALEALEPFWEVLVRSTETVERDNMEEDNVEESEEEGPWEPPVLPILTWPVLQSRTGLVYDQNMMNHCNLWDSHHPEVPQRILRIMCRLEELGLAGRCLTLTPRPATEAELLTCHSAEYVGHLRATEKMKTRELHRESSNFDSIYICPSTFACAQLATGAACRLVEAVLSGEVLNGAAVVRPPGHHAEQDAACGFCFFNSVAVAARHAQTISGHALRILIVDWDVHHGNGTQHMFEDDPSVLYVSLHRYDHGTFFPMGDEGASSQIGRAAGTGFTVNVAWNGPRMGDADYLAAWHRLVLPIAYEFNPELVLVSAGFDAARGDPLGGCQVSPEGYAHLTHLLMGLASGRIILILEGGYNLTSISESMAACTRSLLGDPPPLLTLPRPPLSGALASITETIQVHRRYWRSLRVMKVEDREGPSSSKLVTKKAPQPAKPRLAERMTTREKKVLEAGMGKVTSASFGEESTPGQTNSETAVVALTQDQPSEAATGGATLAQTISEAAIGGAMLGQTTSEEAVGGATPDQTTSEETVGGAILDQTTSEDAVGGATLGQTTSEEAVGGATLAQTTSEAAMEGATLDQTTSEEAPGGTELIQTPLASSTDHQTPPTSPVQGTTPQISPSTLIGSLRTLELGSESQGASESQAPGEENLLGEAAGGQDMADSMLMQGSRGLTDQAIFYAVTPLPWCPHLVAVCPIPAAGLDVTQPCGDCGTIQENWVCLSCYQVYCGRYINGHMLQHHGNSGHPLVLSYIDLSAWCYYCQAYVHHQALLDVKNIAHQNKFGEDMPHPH

Row | SMILES | inhibition [%]
1 | Nc1ncnc2c1c(COc1cccc(Cl)c1)nn2C1CCOCC1 | -8.17
2 | O=C(O)CCN(O)C(=O)CCCCCCCCC1CC1 | 37.2
3 | Cc1cc(O)c(C(C)C)cc1Cl | 35.2
4 | COC1/C=C\OC2(C)Oc3c(C)c(O)c4c(O)c(cc(O)c4c3C2=O)NC(=O)/C(C)=C\C=C/C(C)C(O)C(C)C(O)C(C)C(OC(C)=O)C1C (configuration not stated) | 5.48
5 | CN(C)CCOC(=O)COc1ccc(Cl)cc1 | 1.19
6 | Cc1ccccc1/N=N/c1ccc(NC(=O)c2ccnn2C)c(C)c1 | 36.7
7 | CC(=O)Oc1ccccc1C(=O)Nc1ccccc1 | 87.4
8 | Nc1nc(=O)c2c([nH]1)NC[C@H](CNc1ccc(C(=O)N[C@@H](CCC(=O)O)C(=O)O)cc1)N2C=O | 3.47
9 | Cc1[nH]c(/C=C2\C(=O)Nc3ccc(F)cc32)c(C)c1C(=O)NC[C@H](O)CN1CCOCC1 | 34
10 | Cc1c(OCc2cccc(-c3ccc(C(=O)O)cc3)c2)cc2c(c1C)C(=O)C(C1CCCC1)C2 (configuration not stated) | -0.56
11 | COc1cc2c(cc1OCCCN1CCCC1)N=C(N)C21CCC1 | -4.1
12 | CCCCc1nn(-c2ccccc2C(F)(F)F)c(=O)n1Cc1ccc(-c2ccccc2S(=O)(=O)NC(=O)c2sccc2C)cc1 | 30.6
13 | CC(C)(COP(=O)(O)OP(=O)(O)OC[C@H]1O[C@@H](n2cnc3c(N)ncnc32)[C@H](O)[C@@H]1OP(=O)(O)O)[C@@H](O)C(=O)NCCC(=O)NCCS | 15.2
14 | CC(N)CCCC(C)(C)O (configuration not stated) | 6.48
15 | CCNC(=O)N1CCN(CCCC(c2ccc(F)cc2)c2ccc(F)cc2)CC1 | -5.99
16 | O=C(O)CCCCCCCCC(=O)O | 0.61
17 | NS(=O)(=O)C#Cc1ccccc1 | -0.7
18 | Cc1ccccc1C(=O)c1ccc(Nc2ccc(Br)cc2N)cc1Cl | 3.48
19 | C#Cc1cccc(Nc2ncnc3cc(OC)c(OCCCCCCC(=O)NO)cc23)c1 | 101
20 | COc1ccc(-c2coc3cc(O)cc(O)c3c2=O)cc1 | 100
21 | Cc1cc(N2CCCCC2)nc2ccccc12 | 12.2
22 | O=c1c(-c2ccccc2)c1-c1ccccc1 | 68.4
23 | Cc1ccc(-n2sc(=O)n(Cc3ccc(F)cc3)c2=O)cc1 | 41.5
24 | C#CCN1C(C)=C(C(=O)OC)C(c2cccc([N+](=O)[O-])c2)C(C(=O)OCC)=C1C (configuration not stated) | -1.94

Row | SMILES | inhibition [%]
25 | COc1c(Nc2ccc(S(C)(=O)=O)nc2C)ncnc1OC1CCN(C(=O)OC(C)C)CC1 | 42.5
26 | CCCNC(=O)N1N=C(c2ccc(N)cc2)c2cc3c(cc2C1C)OCO3 (configuration not stated) | 26.2
27 | Clc1cc(Cl)c(OCC#CI)cc1Cl | 4.74
28 | CC(C)N(CCC(=O)c1ccc2ccccc2c1)Cc1ccccc1 | 59.8
29 | NC(C(=O)O)c1nnn[nH]1 (racemic) | 4.47
30 | CCC(=N\O)/C(C)=C/c1ccc(F)cc1 | 47.7
31 | Nc1nc2c(cnn2CCc2ccccc2)c2nc(-c3ccco3)nn12 | 61.6
32 | O=C(Nc1ccc2c(O)cc(S(=O)(=O)O)cc2c1)Nc1ccc2c(O)cc(S(=O)(=O)O)cc2c1 | 45.9
33 | O=c1[nH]cnc2nc[nH]c12 | 57.8
34 | CC1=C(/C=C/C(C)=C/C=C/C(C)=C/C=C/C=C(C)/C=C/C=C(C)/C=C/C2=C(C)C(=O)[C@@H](O)CC2(C)C)C(C)(C)C[C@H](O)C1=O | 10.4
35 | Cc1n[nH]c(C)c1Cc1sc2c(c1C(=O)N1C[C@H](O)CO1)c(=O)n(C)c(=O)n2CC(C)C | 39.2
36 | O=C(/C=C/c1cccnc1)NCCCCC1CCN(C(=O)c2ccccc2)CC1 | -0.26
37 | CC(C)[C@H]1c2ccc(F)cc2CC[C@@]1(CCN(C)CCCc1nc2ccccc2[nH]1)OC(=O)C1CC1 | 15.1
38 | CN(C)CC/C=C1/c2ccccc2COc2ccc(CC(=O)O)cc21 | 2.79
39 | CN(C)CCC1(c2ccc(Cl)cc2)Cc2ccccc2C(=O)O1 (racemic) | 3.8
40 | CC(C)c1cc(-c2n[nH]c(=O)n2-c2ccc3c(ccn3C)c2)c(O)cc1O | 29.4
41 | O=P(O)(O)OC[C@H]1OC(O)(COP(=O)(O)O)[C@@H](O)[C@@H]1O (some centres not stated) | 8.76
42 | O=C1C[C@@H](c2ccccc2)Oc2cc(O)cc(O)c21 | 50.7
43 | N#Cc1cc(F)cc(-c2nc(-c3ccc(F)cn3)no2)c1 | 83.6
44 | N#Cc1cc2c(OCC(O)CN3CCN(C(c4ccccc4)c4ccccc4)CC3)cccc2[nH]1 (racemic) | 3.02
45 | O=C(O)C1CN(Cc2ccc(-c3nc4cc(Cc5ccccc5F)ccc4s3)c(F)c2)C1 | 12.2
46 | N=C(N)S/C=C\C(=O)O | 6.84
47 | CCOC(=O)c1c(C)n(C)c2ccc(O)cc12 | 60.5

From ChEMBL document CHEMBL4808148, “HDAC6 screening dataset using tau-based substrate in an enzymatic assay yields selective inhibitors and activators” (2021)
